Screening data from PubChem.
Mdm2 MdmX PPI = human Mdm2/MdmX binding inhibition; actives 3% (n = 330,000); AID 485346; SaOS-2 split-luciferase Mdm2/MdmX complementation, luminescence; O15151+Q00987; inhibition, % at 8 µM;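 active = inhibition of at least 50% at 8 µM in the primary screen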
Target sequence (O15151 whole entry, looked up): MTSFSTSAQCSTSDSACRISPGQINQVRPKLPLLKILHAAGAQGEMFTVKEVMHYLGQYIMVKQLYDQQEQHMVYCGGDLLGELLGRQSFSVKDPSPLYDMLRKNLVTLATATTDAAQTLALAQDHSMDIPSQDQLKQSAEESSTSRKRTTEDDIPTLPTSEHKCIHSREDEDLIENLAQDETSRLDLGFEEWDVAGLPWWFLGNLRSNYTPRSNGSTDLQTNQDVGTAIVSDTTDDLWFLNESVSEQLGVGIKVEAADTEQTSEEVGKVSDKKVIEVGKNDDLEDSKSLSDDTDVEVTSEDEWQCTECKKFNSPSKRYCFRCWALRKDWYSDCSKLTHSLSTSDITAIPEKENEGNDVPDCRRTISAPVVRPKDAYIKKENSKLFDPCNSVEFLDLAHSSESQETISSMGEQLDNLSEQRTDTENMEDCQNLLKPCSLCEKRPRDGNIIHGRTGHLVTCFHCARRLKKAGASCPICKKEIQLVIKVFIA
Target sequence (Q00987 whole entry, looked up): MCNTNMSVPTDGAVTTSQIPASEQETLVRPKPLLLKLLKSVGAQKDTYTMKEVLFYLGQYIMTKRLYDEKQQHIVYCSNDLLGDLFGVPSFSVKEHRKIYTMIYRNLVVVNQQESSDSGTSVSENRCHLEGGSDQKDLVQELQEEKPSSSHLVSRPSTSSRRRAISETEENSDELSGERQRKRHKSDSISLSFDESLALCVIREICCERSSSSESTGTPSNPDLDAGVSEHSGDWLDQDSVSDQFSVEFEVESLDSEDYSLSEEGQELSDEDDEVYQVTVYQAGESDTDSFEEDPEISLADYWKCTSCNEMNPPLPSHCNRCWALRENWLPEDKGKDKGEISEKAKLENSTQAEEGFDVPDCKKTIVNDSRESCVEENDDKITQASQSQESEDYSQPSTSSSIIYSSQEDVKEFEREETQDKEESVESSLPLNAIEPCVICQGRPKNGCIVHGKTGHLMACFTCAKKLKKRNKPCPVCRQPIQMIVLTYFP
Beta apoptosis = beta cell apoptosis inhibition | INS-1E cytokine-induced death, ATP luminescence, 48 h; percent of positive-control rescue, neutral wells zero | protection from apoptosis, % (concentration not given with the values) | actives 0.8% (n = 300,000) | AID 435005;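 active = Every replicate reaches about 75%, or at least half do and their mean reaches it too, limit read from the data; inconclusive = At least half of replicates reach the limit but their mean does not; inactive = Under half of replicates reach the limit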;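 also: 0% = cytokine-treated negative control wells and 100% = positive control rescue; higher means more ATP so stronger rescue from cytokine killing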
Calb FLC = C. albicans growth modulation with fluconazole. C. albicans CaCi-2 (fluconazole-resistant clinical isolate) + fluconazole, Alamar Blue growth, 48 h. growth inhibition, % (no concentration beside the values). actives 0.57% (n = 300,000). AID 1979;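 active = growth inhibition above about 58% in most replicates, limit read from the data, passing the limit was not always enough; inconclusive = exactly half the replicates above a set limit; inactive = most replicates below a set limit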;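 also: all wells also contain fluconazole at 8 µg/ml as a sub-toxic cotreatment; 0% = median of DMSO wells and 100% = median of geldanamycin control wells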
CSC inhib = blocks cancer stem cells | inhibition, % at 7.5 µM | actives 1.1% (n = 300,000) | AID 2717 | cancer stem cell-like cells viability, luminescence; in the data active = inhibition above about 75%; inconclusive = no clear call, values can overlap the other calls; tested in HMLE shEcad cells
SKKanGAS inh = inhibitors of SKKanGAS S. pyogenes growth in kanamycin (SK-promoter or general growth effect); BacTiter-Glo, 6 h; inhibition, % at 7.5 µM; actives 1.3% (n = 300,000);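 active = mean replicate score, as percent of positive control median, at least 50; inconclusive = mean below 50 but one replicate at or above 50; inactive = mean and every replicate below 50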;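 also: strain carries kanamycin resistance gene driven by streptokinase promoter and grows in 40 µg/ml kanamycin; loss of luminescence reflects streptokinase promoter inhibition or plain growth inhibition; 0% = median of DMSO wells and 100% = positive control at its reference dose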
MPTP inh = permeability transition pore inhibition. isolated mouse mitochondria, Ca2+ swelling absorbance, 30 min. inhibition, % at 10 µM. actives 1.4% (n = 360,000);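 active = inhibition of 50% or more, scaled per plate between neutral and stimulator controls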;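 also: 0% = DMSO wells given calcium and 100% = 1 mM EGTA wells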
Mdm2-MdmX conf = confirmation of human Mdm2/MdmX interaction inhibitors; shares compounds with Mdm2 MdmX PPI; Mdm2-MdmX binding, luminescent assay; inhibition, % at 8 µM; actives 55% (n = 10,000); in the data active = inhibition above about 40%
Full FLuc ctr = inhibits full-length luciferase, flagging false Mdm2/MdmX hits | shares compounds with Mdm2 MdmX PPI | SaOS-2 full-length luciferase counterscreen, luminescence | inhibition, % at 8 µM | actives 77% (n = 6,200);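 active = mean inhibition at 8 µM reaching about 37%, which flags the compound as non-specific, limit read from the data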;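 also: p53-null SaOS-2 cells with luciferase driven by a doxycycline-inducible promoter; compound on cells about two nights before reading with doxycycline added after day one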
The depositor's hits bear a star; ? = inconclusive; / = not tested or not shown. Only some compounds are listed: those with a hit (about 5.4% of all), similar ones and a draw of the others.

SMILES | Mdm2 MdmX PPI | Beta apoptosis | Calb FLC | CSC inhib | SKKanGAS inh | MPTP inh | Mdm2-MdmX conf | Full FLuc ctr
COc1ccc(C2=Nn3c(nnc3-c3cc(C)[nH]n3)SC2)cc1 | 60* | -2 | -7 | -8 | -2 | 2 | 41* | 100*
Cc1c(C(C)O)nnn1-c1nonc1N (configuration not stated) | 15 | 1 | 3 | -16 | -2 | 0 | / | /
CC(C)(C)c1nc(SCC(=O)Nc2nc3c(s2)CCCC3)c2ccccc2n1 | 98* | 24 | -7 | 119* | 19 | 1 | 93* | 54*
COc1ccc(CC(=O)Nc2ccc(/C(C)=N/NC(=O)c3cccc([N+](=O)[O-])c3)cc2)cc1 | 57* | -3 | -1 | -3 | 1 | 0 | -4 | /
CCN(CCNC(=O)C1CCCN(Cc2nc(-c3ccc(OC)cc3)oc2C)C1)c1ccccc1 (configuration not stated) | 48 | 0 | -21 | 2 | 1 | -2 | / | /
O=C(C1=C[C@H](C2CCCCC2)C[C@H](OCc2ccc(CO)cc2)O1)N1CCN(Cc2ccc3c(c2)OCO3)CC1 | 52* | / | 19 | 43 | 22 | 0 | 24 | /
CC(C)(O)C#Cc1ccc([C@@H]2C[C@H]3CN(c4ccccc4)C(=O)[C@]34CCCN24)s1 | 64* | 33 | -4 | 41 | 2 | 3 | 41* | 60*
CC(C)(C)c1csc(NNC(=O)c2ccc(Br)cc2)n1 | 64* | 18 | -16 | 61 | 61* | -3 | 22 | /
Cc1[nH]c2c(C)cccc2c1CCNC(=O)c1ccc2c(c1[N+](=O)[O-])C(=O)c1ccccc1C2=O | 75* | -7 | 5 | 50 | 45 | 0 | 31 | /
COc1ccc(NS(=O)(=O)c2ccc(N3CCCC3=O)cc2)cn1 | 35 | 16 | -5 | 29 | -2 | 0 | / | /
C[C@H](NC(=O)c1[nH]cnc1C(=O)Nc1ccc(Cl)cc1)C(=O)OC(C)(C)C | 50* | 1 | 30 | -24 | 23 | 1 | 30 | /
O=C(NC1CCN(Cc2ccccc2)C1)c1cc(COc2ccc(F)cc2F)on1 (configuration not stated) | 11 | 20 | 17 | -6 | -2 | 0 | / | /
COC(=O)C[C@H]1c2cc(F)ccc2S(=O)(=O)N1Cc1ccccc1OC | -4 | 4 | 7 | -13 | 0 | -1 | / | /
Cc1cccc(-n2cnc3cc(C(=O)NCCN4CCOCC4)ccc32)c1 | / | / | / | / | / | -3 | / | /
COc1ccc(C(=O)CC(Nc2ccc([N+](=O)[O-])cc2)c2ccc(Cl)cc2)cc1 (configuration not stated) | 53* | 16 | 16 | 40 | 30 | 28 | 15 | /
O=C(NCc1ccncc1)Nc1cccc(Cl)c1 | 10 | -7 | -6 | -13 | -2 | 3 | / | /
CCOc1ccc2[nH]c3c(N4CCc5ccccc5C4)ncnc3c2c1 | 57* | 39 | -1 | 87* | 51* | 37 | 59* | 36
O=C(CCS(=O)(=O)c1ccc(F)cc1)Nc1nc(-c2ccccn2)cs1 | 69* | 2 | 45 | -9 | -5 | 0 | 43* | 39*
N#Cc1cc2nc(O)c(O)nc2cc1[N+](=O)[O-] | -3 | -2 | / | -11 | / | 0 | / | /
C#CC(=O)N(c1ccc(OC)c(OC)c1)C(C(=O)NC1CCCC1)c1cccs1 (configuration not stated) | 99* | 50 | 2 | 10 | -7 | 0 | 100* | 53*
CCN(CC)c1ccc(/C=N/N=C(N)N)c(O)c1 | 62* | 10 | 0 | 66 | 7 | 2 | 52* | 83*
CCN1CCN(Cc2ccc(NC(=O)c3ccc(C)c(NC(=O)c4cccc(-c5cn[nH]c(=O)c5)c4)c3)cc2C(F)(F)F)CC1 | 84* | -3 | 27 | 40 | 2 | 0 | 46* | 32
C#CCn1c(S(=O)(=O)Cc2ccc(F)cc2)nc(-c2ccccc2)c1-c1ccccc1 | 97* | 20 | 34 | 54 | 7 | 0 | 91* | 52*
CC(=O)c1cccc(NS(=O)(=O)c2cc(-c3cnc(C4CC4)o3)ccc2C)c1 | 57* | 7 | / | ? | 8 | 0 | 60* | 61*
NS(=O)(=O)c1ccc(NC(=S)NC2CCCCC2)cc1 | 29 | 2 | 11 | / | 0 | -1 | / | /
SMILES | Mdm2 MdmX PPI | Beta apoptosis | Calb FLC | CSC inhib | SKKanGAS inh | MPTP inh | Mdm2-MdmX conf | Full FLuc ctr
COc1ccc(Oc2nc(-c3cccnc3)nc3ccccc23)cc1 | 15 | 7 | 7 | 10 | 1 | 4 | / | /
CCNC(=O)NC(=O)COC(=O)CCCSc1nc2ccccc2s1 | 16 | -2 | -2 | 2 | 0 | 0 | / | /
COCCOC(=O)c1[nH]c2c(c1C)C(=O)CC(c1cccs1)C2 (configuration not stated) | / | / | 0 | / | -3 | 4 | / | /
FC(F)(F)c1nnc2c(Sc3ccccc3)nc3ccc(Cl)cc3n12 | 97* | 96* | 7 | 0 | -3 | -1 | 99* | 21
O=C(COC(=O)c1cc([N+](=O)[O-])ccc1N1CCOCC1)Nc1ccc(Cl)cn1 | 76* | 38 | 6 | 86* | 29 | -1 | 58* | 68*
COc1ccc2sc3c(=O)[nH]c4ccccc4c3c2c1 | 72* | 41 | 19 | -6 | 2 | 0 | 74* | 44*
CC1=NOC(=O)/C1=C/c1ccc(-c2ccc(Cl)cc2)o1 | 100* | 73 | / | 26 | / | 1 | 48* | 17
O=C(NNc1cccc(Cl)n1)c1c(F)cccc1F | -4 | 0 | -4 | -6 | 2 | 1 | / | /
CSc1ccc(-c2nc3cnccn3c2Nc2ccc3c(c2)OCO3)cc1 | 55* | 2 | -1 | 16 | -39 | 2 | 11 | /
COc1ccc(Cl)cc1N(CC(=O)Nc1ccccc1C(=O)NCc1ccco1)S(C)(=O)=O | 5 | -2 | -1 | 17 | 4 | -2 | / | /
O=C(COC(=O)c1ccco1)NCc1ccc(Cl)cc1Cl | 0 | -1 | / | -9 | / | 0 | / | /
CC(C)c1ccc(NC(=O)N2CCC(c3nc4ccccc4o3)CC2)cc1 | -7 | 6 | -17 | 12 | 0 | -2 | / | /
CCN1CCN(Cc2ccc(NC(=O)c3cc(NC(=O)c4ccc5n[nH]nc5c4)cc(OC)c3)cc2C(F)(F)F)CC1 | -20 | -2 | 5 | -7 | -2 | 0 | / | /
C=C1C(=O)O[C@@]23[C@H]1CC[C@@H](C)[C@@H]2CC[C@@]1(C)O[C@@H]31 | 71* | -3 | / | 17 | / | -2 | 33 | 18
Cc1ccc(Sc2c(CO)c(-c3ccccc3)nn2C)cc1 | 51* | 34 | -2 | -4 | 4 | 0 | 47* | 92*
CC(=O)c1cccc(NC(=S)NCc2ccco2)c1 | -20 | -7 | -8 | / | 36 | 2 | / | /
